Test [1] in a line: qHTS assay to identify small molecule agonists of the peroxisome proliferator-activated receptor delta (PPARd) signaling pathway - cell viability counter screen (AID 743211). Also: nearly all actives have a fitted effect of over 55% in size. Also: potency is read from the fitted curve at half-maximal effect. In short, it runs like this: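 Luminescent ATP viability assay (CellTiter-Glo, 30 min RT) in UAS-bla HEK293H cells carrying the PPAR delta reporter construct, 3000 cells/well, after a 17 h compound treatment at 37 C.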
On the technique in general: Quantitative high-throughput screening tests each substance at several concentrations.

The nature of test [2]: qHTS assay to identify small molecule antagonists of the peroxisome proliferator-activated receptor delta (PPARd) signaling pathway - cell viability counter screen (AID 743213). Also: nearly all actives have a fitted effect of over 50% in size. Also: potency is read from the fitted curve at half-maximal effect. In short, it runs like this: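 HEK293H cells with the PPARd UAS-bla reporter, co-treated 17 h at 37 C with compounds and L165041 (300 nM final), were lysed with CellTiter-Glo. Luminescence indicated viable cell content.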

For test [3], the target named is Bile acid receptor (Homo sapiens) (UniProt Q96RI1). As to the kind of experiment: qHTS assay to identify small molecule antagonists of the farnesoid-X-receptor (FXR) signaling pathway (AID 743217; active = well fitted inhibition curve with a large enough effect in the signal ratio in the repeat runs, not every such curve was filed as active; the % refers to the signal ratio). In short, it runs like this: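 Antagonist mode: chenodeoxycholic acid at 50 uM final stimulates a UAS-driven beta-lactamase reporter in HEK 293T FXR-bla cells during 16 h, 37C compound exposure. Read-out is FRET substrate fluorescence after 2 h at room temperature.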
Chain of Bile acid receptor (Homo sapiens) (Q96RI1 whole entry, looked up): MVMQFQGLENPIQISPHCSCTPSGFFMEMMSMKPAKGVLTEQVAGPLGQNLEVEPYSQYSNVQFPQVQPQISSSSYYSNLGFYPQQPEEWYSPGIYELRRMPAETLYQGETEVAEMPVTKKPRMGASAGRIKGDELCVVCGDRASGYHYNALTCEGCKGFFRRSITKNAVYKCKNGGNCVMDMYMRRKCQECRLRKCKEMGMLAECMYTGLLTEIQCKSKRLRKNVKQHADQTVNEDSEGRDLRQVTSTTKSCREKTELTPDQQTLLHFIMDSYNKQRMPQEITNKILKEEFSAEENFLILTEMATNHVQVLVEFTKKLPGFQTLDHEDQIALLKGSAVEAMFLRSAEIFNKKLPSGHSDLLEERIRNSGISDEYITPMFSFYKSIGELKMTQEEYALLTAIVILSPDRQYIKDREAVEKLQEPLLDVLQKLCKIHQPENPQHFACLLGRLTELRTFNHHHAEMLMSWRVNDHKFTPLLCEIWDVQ

Test [4] is described as follows: qHTS assay to identify small molecule agonists of the farnesoid-X-receptor (FXR) signaling pathway - cell viability counter screen (AID 743218). Also: nearly all actives have a fitted effect of over 45% in size. Also: potency is read from the fitted curve at half-maximal effect. Put shortly: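 Viability counter screen in the same wells: CellTiter-Glo luminescence, 30 min room-temperature incubation, measured after the beta-lactamase read. Cells were GeneBLAzer FXR-UAS-bla HEK 293T, compound-treated 16 h at 37C.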

The nature of test [5]: qHTS assay to identify small molecule antagonists of the farnesoid-X-receptor (FXR) signaling pathway - cell viability counter screen (AID 743221; active = well fitted cell-killing curve with a large enough effect in the repeat runs, not every such curve was filed as active; also: nearly all actives have a fitted effect of over 50% in size; also: potency is read from the fitted curve at half-maximal effect). In short, it runs like this:
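In GeneBLAzer FXR-UAS-bla HEK 293T cells stimulated with 50 uM chenodeoxycholic acid (final), compounds acted for 16 h at 37 C. Viability was assessed afterwards by CellTiter-Glo luminescence.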

For test [6], the target named is Vitamin D3 receptor (Homo sapiens) (UniProt P11473). In words: qHTS assay to identify small molecule agonists of the vitamin D receptor (VDR) signaling pathway (AID 743222; calls by dose curve). In short, it runs like this: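 Agonist mode, beta-lactamase reporter: fluorescence from LiveBLAzer B/G FRET substrate (2 h, room temperature) read after 16 h compound treatment at 37 C of VDR-bla cells, which were pre-incubated 4 h after seeding.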
Chain of Vitamin D3 receptor (Homo sapiens) (P11473 whole entry, looked up): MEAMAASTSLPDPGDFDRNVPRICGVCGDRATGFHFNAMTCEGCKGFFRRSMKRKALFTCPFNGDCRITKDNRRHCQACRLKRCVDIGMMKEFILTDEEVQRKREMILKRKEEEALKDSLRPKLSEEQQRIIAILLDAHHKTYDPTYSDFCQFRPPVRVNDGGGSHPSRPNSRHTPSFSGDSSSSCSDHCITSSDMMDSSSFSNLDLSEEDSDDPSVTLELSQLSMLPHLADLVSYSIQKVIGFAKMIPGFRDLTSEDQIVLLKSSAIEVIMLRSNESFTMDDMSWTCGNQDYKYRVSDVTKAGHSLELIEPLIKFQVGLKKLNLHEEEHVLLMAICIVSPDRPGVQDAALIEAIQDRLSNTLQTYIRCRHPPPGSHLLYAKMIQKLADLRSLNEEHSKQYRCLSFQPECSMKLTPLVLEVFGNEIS

For test [7] the target is unchanged. In words: qHTS assay to identify small molecule antagonists of the vitamin D receptor (VDR) signaling pathway (AID 743223; active = well fitted inhibition curve with a large enough effect in the signal ratio in the repeat runs, not every such curve was filed as active; the % refers to the signal ratio). In short, it runs like this: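 Agonist 1alpha,25-dihydroxyvitamin D3 (3 nM in well) was added with each compound to VDR-bla cells preincubated 4 h. Cells stood 16 h at 37C, then FRET substrate 2 h at room temperature; fluorescence intensity recorded.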

Test [8] can be described thus: qHTS assay to identify small molecule agonists of the vitamin D receptor (VDR) signaling pathway - cell viability counter screen (AID 743224). Also: nearly all actives have a fitted effect of over 50% in size. Also: potency is read from the fitted curve at half-maximal effect. Put shortly:
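Counter screen run in the same wells as the VDR-bla reporter assay: CellTiter-Glo luminescence, 30 min at room temperature, after 16 h compound treatment at 37C of cells pre-plated for 4 h.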

Test [9] can be described thus: qHTS assay to identify small molecule antagonists of the vitamin D receptor (VDR) signaling pathway - cell viability counter screen (AID 743225). Also: nearly all actives have a fitted effect of over 50% in size. Also: potency is read from the fitted curve at half-maximal effect. In short, it runs like this: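 Luminescent cell viability (CellTiter-Glo) in VDR-bla HEK 293T cells after 16 h compound exposure at 37C in the presence of 3 nM final 1-alpha,25-dihydroxy vitamin D3.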
The nature of test [10]: qHTS assay to identify small molecule agonists of the NFkB signaling pathway (AID 1159509; active = well fitted curve in the direction sought with a large enough effect in the signal ratio in the repeat runs, not every such curve was filed as active; the % refers to the signal ratio; also: series mostly up to about 61 µM). In short, it runs like this:
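Agonist activity was read as beta-lactamase-driven FRET change (460 and 530 nm emission, 405 nm excitation) following 1.5 hr substrate loading at room temperature. Beforehand, ME-180 NFkB-bla reporter cells were treated with compounds for 5 hr at 37 C.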

The nature of test [11]: qHTS assay to identify small molecule agonists of the endoplasmic reticulum stress response signaling pathway (AID 1159516; active = well fitted activation curve with a large enough effect in the signal ratio in the repeat runs, not every such curve was filed as active; the % refers to the signal ratio). Put shortly: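 Ratiometric FRET readout (405 nm excitation; 460 and 530 nm emission) of a beta-lactamase gene driven by the ER stress response element, after 2 hr substrate loading. HeLa ESRE-bla cells were seeded overnight and treated with compounds for only 5 hr at 37 C.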

The nature of test [12]: qHTS assay to identify small molecule antagonists of the retinoid-related orphan receptor gamma (ROR-gamma) signaling pathway - cell viability counter screen (AID 1159520). Also: nearly all actives have a fitted effect of over 50% in size. In short, it runs like this:
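Tet-on ROR gamma CHO cells (1,000/well) were plated 4 hr, given compounds in DMSO for 2 hr at 37 C, then induced with 1 uM final doxycycline for 16 hr. Viability was read as ATP by CellTiter-Glo luminescence after 30 min.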

Test [13] can be described thus: qHTS assay to identify small molecule agonists of the AP-1 signaling pathway - cell viability counter screen (AID 1159525; calls by dose curve; also: nearly all actives have a fitted effect of over 55% in size). Put shortly: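 Each titration point was normalised to DMSO and tetra n-octyl ammonium bromide controls. The read was Cell Titer Glo luminescence after 30 min at RT, following 5 h compound exposure of ME-180 AP-1-bla cells at 37 °C.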
Test [14] can be described thus: qHTS assay to identify small molecule agonists of the AP-1 signaling pathway (AID 1159526; calls by dose curve).
Test [15] has as its target Peroxisome proliferator-activated receptor delta (Homo sapiens) (UniProt Q03181). As to the kind of experiment: qHTS assay to identify small molecule agonists of the peroxisome proliferator-activated receptor delta (PPARd) signaling pathway (AID 743212; calls by dose curve). In short, it runs like this:
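Cells expressing a UAS-driven beta-lactamase reporter (PPARd-bla HEK293H) were given test compounds after a 5 h settle and kept at 37 C. Reporter activity was then measured as FRET fluorescence using LiveBLAzer B/G substrate.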

The target is the same in test [16]. In words: qHTS assay to identify small molecule antagonists of the peroxisome proliferator-activated receptor delta (PPARd) signaling pathway (AID 743215; active = well fitted inhibition curve with a large enough effect in the signal ratio in the repeat runs, not every such curve was filed as active; the % refers to the signal ratio;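 also: cells stimulated with agonist L165041 at 300 nM final during compound exposure; series mostly up to about 62 µM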). Put shortly: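 Agonist L165041 (300 nM final) added with compound to PPARd-bla HEK293H UAS-bla reporter cells; 17 h incubation at 37 C. Read-out: LiveBLAzer FRET substrate, 2 h at room temperature, fluorescence intensity.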

The target of test [17] is Bile acid receptor (Homo sapiens) (UniProt Q96RI1). In words: qHTS assay to identify small molecule agonists of the farnesoid-X-receptor (FXR) signaling pathway (AID 743220; active = well fitted activation curve with a large enough effect in the signal ratio in the repeat runs, not every such curve was filed as active; the % refers to the signal ratio). In short, it runs like this:
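FXR-UAS-bla HEK 293T cells carrying a UAS-driven beta-lactamase reporter were plated for 5 h at 37C/5% CO2, then exposed to DMSO-dissolved Tox21 10K compounds for 16 h at 37C. A LiveBLAzer B/G FRET substrate was loaded for 2 h at room temperature before fluorescence reading.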

Test [18] is described as follows: qHTS assay to identify small molecule agonists of the endoplasmic reticulum stress response signaling pathway - cell viability counter screen (AID 1159517; calls by dose curve). In short, it runs like this:
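Cpd-treated ESRE-bla HeLa (5 hr, 37 C) → LiveBLAzer 2 hr RT → CellTiter-Glo 30 min RT → luminescence.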

Test [19] deals with Nuclear receptor ROR-gamma (Homo sapiens) (UniProt P51449). As to the kind of experiment: qHTS assay to identify small molecule antagonists of the retinoid-related orphan receptor gamma (ROR-gamma) signaling pathway (AID 1159521). In short, it runs like this: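 CHO cells expressing RORγ under a TET-on promoter, luciferase under RORE control. Dox 1 uM final, 16 h; compounds added 2 h prior. Luminescence decrease measured.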

Records with an inconclusive call do not appear. Unmarked numbers belong to inactive results. Active and inactive are the calls of the source. Unless noted, calls follow the shape of the dose curve; as a rule, active = well fitted curve in the direction sought with a large enough effect in the repeat runs; inconclusive = weak or mixed curves; inactive = no such curve, though single readings can be large; an effect the other way counts as inactive or inconclusive.

Chain of Peroxisome proliferator-activated receptor delta (Homo sapiens) (Q03181 whole entry, looked up): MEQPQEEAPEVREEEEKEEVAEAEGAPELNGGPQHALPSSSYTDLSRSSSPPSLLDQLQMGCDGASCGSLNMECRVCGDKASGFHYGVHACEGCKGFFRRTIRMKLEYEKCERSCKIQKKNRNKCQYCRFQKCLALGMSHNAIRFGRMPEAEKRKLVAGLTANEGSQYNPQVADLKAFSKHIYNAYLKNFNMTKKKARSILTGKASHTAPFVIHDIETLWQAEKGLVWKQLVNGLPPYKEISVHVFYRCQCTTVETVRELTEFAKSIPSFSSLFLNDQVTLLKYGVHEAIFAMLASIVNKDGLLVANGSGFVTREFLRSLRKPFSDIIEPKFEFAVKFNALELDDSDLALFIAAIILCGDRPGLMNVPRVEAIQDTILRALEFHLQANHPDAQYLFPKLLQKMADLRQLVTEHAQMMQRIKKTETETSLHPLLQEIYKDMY

For the molecule `CC(C)(O)c1coc(S(=O)(=O)NC(=O)Nc2c3c(cc4c2CCC4)CCC3)c1`, the Potency entry in [1], in test [2], in test [4], in test [5], in test [8] and in [9] was “inactive” in each case. Also, the Potency result in test [11], in [12] and in test [13] was “inactive” each time. Further, the outcome in test [3], in test [6], in test [7], in test [10] and in test [14] was inactive.
Turning to `Oc1cccc2[nH]ccc12`, the Potency entry in test [1], in test [2], in test [16], in test [4], in test [17] and in [5] was “inactive” throughout. The Potency result in [8], in [9], in test [18], in [12], in test [19] and in test [13] was “inactive” throughout. Besides, the outcome in test [15], in test [3], in [10] and in test [14] was inactive.
For `FC(F)(F)C(F)(F)C(F)(F)C(F)(F)CCI`, the molecule was called inactive in [15], in [6], in [7], in test [10] and in test [14]. In addition, the Potency result in test [2], in test [16], in test [4], in test [5], in test [8] and in test [18] was “inactive” in each case. The Potency result in test [12], in test [19] and in test [13] was “inactive” in each case.
With `CC(=O)C(C)=O`, the Potency entry in [1], in [2], in [16], in [4], in [17] and in [5] was “inactive” throughout. Also, the Potency result in test [8], in test [9], in test [18], in test [12], in test [19] and in test [13] was “inactive” throughout. The call in test [15], in test [3], in test [7], in test [10] and in test [14] was inactive.
For `Cc1ccc2nc(N)[nH]c(=O)c2c1Sc1ccncc1`, the Potency entry in test [1], in test [2], in test [16], in test [5], in test [8] and in test [9] was “inactive” in each case. In addition, the Potency result in [18], in test [12] and in test [13] was “inactive” throughout. Moreover, the result in test [15], in [6], in test [7], in [10] and in test [14] was inactive.
Turning to `O[C@@H](CNC[C@H](O)[C@H]1CCc2cc(F)ccc2O1)[C@@H]1CCc2cc(F)ccc2O1`, the Potency was 23.7 µM (active) in [1]; 23.7 µM (active) in [2]; 13.3 µM (active) in test [4]; 29.8 µM (active) in test [5]; 21.1 µM (active) in test [8]; 21.3 µM (active) in [9]. Also, the Potency result in test [17], in [11] and in test [13] was “inactive” in each case. The outcome in test [10] and in test [14] was inactive.
`Cc1cccc(C)c1NC(=O)c1cc(S(N)(=O)=O)c(Cl)cc1O`: the Potency result in [1], in test [2], in test [16], in test [4], in [17] and in test [5] was “inactive” each time. The Potency entry in test [8], in [9], in [11], in test [12] and in [13] was “inactive” in each case. Further, the molecule was classed as inactive in test [15], in test [3], in test [7], in test [10] and in test [14].
`CCC(CO)(CO)[N+](=O)[O-]`: the Potency result in [1], in test [2], in test [16], in [4], in test [17] and in test [5] was “inactive” each time. Also, the Potency result in test [8], in test [9], in test [18], in test [12] and in [13] was “inactive” throughout. The molecule was classed as inactive in [15], in [3], in [6], in test [7], in test [10] and in [14].

Source of the values: PubChem BioAssay (Tox21).
